# Records with an inconclusive call do not appear. Entries that show only a call come without a potency. Values without a mark were called inactive. Active and inactive are the calls of the source. Calls come from the whole dose curve; as a rule, active = well fitted curve in the direction sought with a large enough effect; inconclusive = small, poorly fitted or top-dose-only effect, or another doubt; inactive = no such curve, though single readings can be large; an effect the other way counts as inactive or inconclusive.
# Columns and labels:
# NIH3T3 = assay: qHTS assay to identify novel small-molecules to repurpose for Merkel cell carcinoma treatment (AID 1296009); conditions: MCC and control cell lines, CellTiter-Glo viability, 72 h; series mostly up to 44.8 µM; note: nearly all actives have a fitted effect of over 60% in size
# Procedure, shortened: (§1)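 Cell viability, measured as CellTiter-Glo luminescence, was normalized between DMSO and no-cell wells. The cells had been exposed to 8- or 11-point compound dilutions for 72 hr at 37 degree celsius.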
# C33A = assay: Primary qHTS to identify gynecologic anti-cancer compounds using libraries of approved drugs and bioactive compounds (AID 1345084); conditions: Gynecologic cancer cell panel viability, ATPlite luminescence, 48 h; series mostly up to 57.5 µM; note: nearly all actives have a fitted effect of over 55% in size
# Procedure, shortened: (§2)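 In this quantitative HTS, cell killing is estimated from loss of ATP-dependent luciferase light. Cells see five compound concentrations over a 48 h exposure.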
# CAOV3 = assay: as above; conditions: Gynecologic cancer cell panel viability, ATPlite luminescence, 48 h; series mostly up to 57.5 µM
# Procedure, shortened: as §2
# CASKI = assay: as above; conditions: Gynecologic cancer cell panel viability, ATPlite luminescence, 48 h; series mostly up to 57.5 µM
# Procedure, shortened: as §2
# Es-2 = assay: as above; conditions: Gynecologic cancer cell panel viability, ATPlite luminescence, 48 h; series mostly up to 57.5 µM
# Procedure, shortened: as §2
# HeLa = assay: as above; conditions: Gynecologic cancer cell panel viability, ATPlite luminescence, 48 h; series mostly up to 57.5 µM
# Procedure, shortened: as §2
# Hek293T = assay: as above; conditions: Gynecologic cancer cell panel viability, ATPlite luminescence, 48 h, control line for the selectivity index; series mostly up to 57.5 µM
# Procedure, shortened: as §2
# JEG-3 = assay: as above; conditions: Gynecologic cancer cell panel viability, ATPlite luminescence, 48 h; series mostly up to 57.5 µM
# Procedure, shortened: as §2
# OV90 = assay: as above; conditions: Gynecologic cancer cell panel viability, ATPlite luminescence, 48 h; series mostly up to 57.5 µM
# Procedure, shortened: as §2
# MKL-2 = assay: qHTS assay to identify novel small-molecules to repurpose for Merkel cell carcinoma treatment (AID 1296009); conditions: MCC and control cell lines, CellTiter-Glo viability, 72 h; note: nearly all actives have a fitted effect of over 60% in size
# Procedure, shortened: as §1
# Potency is the fitted concentration of half-maximal effect.
SMILES,Potency (NIH3T3),Potency (C33A),Potency (CAOV3),Potency (CASKI),Potency (Es-2),Potency (HeLa),Potency (Hek293T),Potency (JEG-3),Potency (OV90),Potency (MKL-2)
CC#C[C@@H](CC(=O)O)c1ccc(OCc2ccc(CN3CCC4(C=Cc5ccccc54)CC3)s2)cc1,inactive,inactive,inactive,inactive,inactive,inactive,inactive,inactive,inactive,
O=C(NCCN1CCC(n2c(=O)[nH]c3ccccc32)CC1)c1cc2cc(F)ccc2[nH]1,inactive,inactive,inactive,inactive,inactive,inactive,inactive,inactive,inactive,
CCC(=O)N1CCOc2c(cc(-c3ccc(OC)c(OC)c3)cc2OC[C@H]2CCCN(C)C2)C1,inactive,inactive,inactive,inactive,inactive,inactive,inactive,inactive,inactive,
COc1cc(O)cc(OC2OC(CO)C(O)C(O)C2O)c1 (centres undefined),inactive,inactive,inactive,inactive,inactive,inactive,inactive,inactive,inactive,
CC1=CC2/C=C(\C)CCC(O)C/C=C/C(=O)OC23C(=O)NC(CC(C)C)C3C1C (centres undefined),inactive,inactive,inactive,inactive,inactive,inactive,inactive,inactive,inactive,
COC(=O)c1cc(Br)cnc1N1CCC(NC2CCCCC2)C(O)C1 (centres undefined),inactive,inactive,inactive,inactive,inactive,inactive,inactive,inactive,inactive,
COCC(c1ccc(C(F)(F)F)cc1)N1CCN(C2(C)CCN(C(=O)c3c(C)ncnc3C)CC2)CC1C (centres undefined),inactive,inactive,inactive,inactive,inactive,inactive,inactive,inactive,inactive,
Nc1c(S(=O)(=O)c2ccccc2)c2nc3ccccc3nc2n1-c1ccc(F)cc1,inactive,inactive,inactive,inactive,inactive,inactive,inactive,inactive,inactive,
CC[N+]1(C/C2=C/CCCCCC2)CCC(NC(=O)C2c3cc(Cl)ccc3Oc3ccc(Cl)cc32)CC1 (centres undefined),inactive,inactive,inactive,inactive,inactive,inactive,inactive,inactive,inactive,
CCN1C(C)(C)CC(Oc2ccc(C(=O)Nc3ccc(NC(=O)Nc4cc(C(C)(C)C)on4)cc3)nc2)CC1(C)C,inactive,inactive,inactive,inactive,inactive,inactive,inactive,inactive,inactive,
CCOc1ccc(S(=O)(=O)N2CCCCCC2)c2ccccc12,inactive,inactive,inactive,inactive,inactive,inactive,inactive,inactive,inactive,
O=C(N[C@H]1CCN(C(=O)c2cc(C(F)(F)F)cc(C(F)(F)F)c2)[C@H](Cc2ccc(Cl)cc2)C1)c1ccnc2ccccc12,inactive,inactive,inactive,inactive,inactive,inactive,inactive,inactive,inactive,
CCC(CC)C(=O)OC12C(OC(=O)C(C)C)C(C)C3(O)C(C=C(CO)CC4(O)C(=O)C(C)=CC43)C1C2(C)C (centres undefined),inactive,inactive,inactive,inactive,0.0708 µM (active),inactive,inactive,inactive,,
CC1(C)C2CCC(CO[C@@H]3O[C@H](CO[C@@H]4OC[C@](O)(CO)[C@H]4O)[C@@H](O)[C@H](O)[C@H]3O)C1C2 (some centres undefined),inactive,inactive,inactive,inactive,inactive,inactive,inactive,inactive,inactive,
CN(C)C(CCOc1cccc2ccccc12)c1ccccc1 (centres undefined),inactive,inactive,inactive,inactive,inactive,inactive,inactive,inactive,,
COc1ccc2c(c1O[C@H]1CCNC1)CCC2,inactive,inactive,inactive,inactive,inactive,inactive,inactive,inactive,inactive,
CC(=O)OC1C(OC(=O)c2ccccc2)C2C(C)(C)CCC(OC(C)=O)C2(C)C23CCC(C)(C2)C(=O)CC13 (centres undefined),inactive,inactive,inactive,inactive,inactive,inactive,inactive,inactive,inactive,
COC(=O)CC[C@@H](C)C1CCC2C3CCC4C[C@H](OC(C)=O)CCC4(C)C3C[C@H](O)C21C (some centres undefined),inactive,inactive,inactive,inactive,inactive,inactive,inactive,inactive,inactive,
CNCCC(c1cccs1)c1ccc(O)c2ccccc12 (centres undefined),inactive,inactive,inactive,inactive,inactive,inactive,inactive,,,
COc1ccc(CCN(C)CCCOc2nsc(-c3ccccc3)n2)cc1OC,inactive,inactive,inactive,inactive,inactive,inactive,inactive,inactive,inactive,
CC(=O)NC[C@H]1CN(c2ccc(N3CCSCC3)c(F)c2)C(=O)O1,inactive,inactive,inactive,inactive,inactive,inactive,inactive,inactive,inactive,
COc1cc2ncnc(Nc3ccc(F)c(Cl)c3)c2cc1O,inactive,inactive,inactive,inactive,inactive,inactive,inactive,inactive,,

SMILES,Potency (NIH3T3),Potency (C33A),Potency (CAOV3),Potency (CASKI),Potency (Es-2),Potency (HeLa),Potency (Hek293T),Potency (JEG-3),Potency (OV90),Potency (MKL-2)
COC(=O)c1ccc2c(c1)[nH]c1ncnc(NCCCN3CCCCC3)c12,inactive,inactive,inactive,inactive,inactive,inactive,inactive,inactive,inactive,
CN[C@H]1CC[C@@H](c2ccc(Cl)c(Cl)c2)c2ccccc21,,,,28.2 µM (active),,,,,,8.41 µM (active)
Cc1cc(OCCCS(C)(=O)=O)cc(C)c1-c1cccc(COc2ccc3c(c2)OCC3CC(=O)O)c1 (centres undefined),inactive,inactive,inactive,inactive,inactive,inactive,inactive,inactive,inactive,
CNC(C)C(=O)NC(C(=O)N1CCCC1C(=O)Nc1snnc1-c1ccccc1)C1CCCCC1 (centres undefined),inactive,inactive,inactive,inactive,inactive,inactive,inactive,inactive,inactive,
C[C@@]12C(=O)N(c3ccc(C(=O)Nc4cccc5cccnc45)cc3)C(=O)[C@@H]1[C@@H]1C=C[C@H]2C1,inactive,inactive,inactive,inactive,inactive,inactive,inactive,inactive,inactive,
C=C1CC[C@@H]2[C@](C)(CO)[C@H](O)CC[C@@]2(C)[C@@H]1CC(O)C1=CCOC1=O (some centres undefined),inactive,inactive,inactive,inactive,inactive,inactive,inactive,inactive,inactive,
Oc1cccc(-c2c3nc(c(-c4cccc(O)c4)c4ccc([nH]4)c(-c4cccc(O)c4)c4nc(c(-c5cccc(O)c5)c5ccc2[nH]5)CC4)C=C3)c1,,,inactive,inactive,,,,inactive,,13.3 µM (active)
CN(C)S(=O)(=O)c1ccc(NC(=S)N2CCC(C(O)(c3ccccc3)c3ccccc3)CC2)cc1,inactive,inactive,inactive,inactive,inactive,inactive,inactive,inactive,inactive,
CC(C)(C)c1ccc2c(c1)CC[C@H]2NC(=O)Nc1cccc2[nH]ncc12,inactive,inactive,inactive,inactive,inactive,inactive,inactive,inactive,inactive,
CCn1c(=O)n([C@H]2CCCN(c3nccc(-c4cc5ccccc5o4)n3)C2)c2ccccc21,inactive,inactive,inactive,inactive,inactive,inactive,inactive,inactive,inactive,
C[C@@H]1CN(CC(=O)N2CC(C)(C)c3ncc(Cc4ccc(F)cc4)cc32)[C@@H](CN2CCOC[C@H]2C)CN1,inactive,,,,,,,,,
C=C1CCN([C@H](C)[C@](O)(Cn2cncn2)c2ccc(F)cc2F)CC1,inactive,inactive,inactive,inactive,inactive,inactive,inactive,inactive,inactive,
C=C[C@H](/C=C\c1ccc(O)cc1)c1ccc(O)cc1,inactive,inactive,inactive,inactive,inactive,inactive,inactive,inactive,inactive,
Cc1c(Cl)cccc1S(=O)(=O)Nc1nc(NCCc2ccccc2)nc2c1CN(Cc1ccccc1)CC2,inactive,inactive,inactive,inactive,inactive,inactive,inactive,inactive,inactive,
N[C@@H]1c2cccnc2[C@H](OC(=O)N2CCC(n3c(=O)[nH]c4ncccc43)CC2)CC[C@H]1c1cccc(F)c1F,inactive,inactive,inactive,inactive,inactive,inactive,inactive,inactive,inactive,
COc1cc(N(C)CCN(C)C)c(N)cc1Nc1nccc(-c2cn(C)c3ccccc23)n1,inactive,inactive,inactive,inactive,inactive,inactive,inactive,inactive,inactive,
C=CC(=O)N1CC(N2CCN(C(=O)CNc3cc(C4CC4)c(Cl)cc3O)CC2)C1,inactive,inactive,inactive,inactive,inactive,inactive,inactive,inactive,inactive,
C=C(COC(=O)C(O)C(O)CN)C12OC1C1(C)C(=CC2=O)C(O)C(O)CC1C (centres undefined),inactive,inactive,inactive,inactive,inactive,inactive,inactive,inactive,inactive,
COc1cc(C(C)=O)c(OC)c2c1OC(C)(C)C=C2,inactive,inactive,inactive,inactive,inactive,inactive,inactive,inactive,inactive,
COC(=O)CC(O)CC(O)/C=C/c1c(C)ccc2c1C(OC(C)=O)CC(C)C2 (centres undefined),inactive,inactive,inactive,inactive,inactive,,inactive,inactive,,
COc1cc2c(cc1OCCCN1CCCC1)N=C(N)C21CCC1,inactive,inactive,inactive,inactive,inactive,inactive,inactive,inactive,inactive,
CC1=C2C[C@@]3(C)C(CCC[C@@H]3C)C(O)C2OC1=O (some centres undefined),inactive,inactive,inactive,inactive,inactive,inactive,inactive,inactive,inactive,

# — PubChem BioAssay (NCATS)
